Laboratory results published in PubChem BioAssay.
Activity calls are given as the source filed them. Unless noted, how the calls were made is not given here.

Assays:
[1] = test system: Wnt5a (protein binding on small-molecule microarray); test: small molecules binding Wnt5a protein – biophysical, small-molecule microarray, 635/667 nm fluorescence, primary screen (AID 1142); settings: 635 nm fluorescence, higher = more signal;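 further: fluorescence read at 667 nm with signal to noise per printed feature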
[2] = ATP-based viability of Huh7 replicon cells – cell-based, CellTiter-Glo luminescence, basal, 48 h, cytotoxicity control for HCV replication inhibitor project, primary screen (AID 1143); settings: higher = more signal, called active from +8 up or from −8 down;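 further: Huh7 hepatoma cells carrying a hepatitis C replication reporter with no stimulus; test concentration not given here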
[3] = Pseudomonas biofilm growth suppression – PAO1 strain, BacTiter-Glo luminescence, LB-PBS, primary screen (AID 1144); settings: P. aeruginosa PAO1 biofilm, 12 h, higher = more signal
[4] = basal CRE-LacZ reporter activity in PC12 – cell-based, unstimulated, primary screen (AID 1145); settings: no forskolin, luminescence, 4.5 h, higher = more signal, called active from +8 up or from −8 down
[5] = forskolin-driven CRE-LacZ activity in PC12 – cell-based, CRE-LacZ reporter, forskolin-stimulated, primary screen (AID 1146); settings: luminescence, 4.5 h, higher = more signal, called active from +8 up or from −8 down;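 further: PC12 cells with 6xCRE LacZ reporter stimulated by forskolin 10 µM; beta-galactosidase reporter signal reflecting CREB driven transcription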
[6] = target: Streptavidin (Streptomyces avidinii) (UniProt P22629); test: compounds binding control protein streptavidin – biophysical, small-molecule microarray, 635/667 nm fluorescence, artefact control for SMM compound annotation, primary screen (AID 1147); settings: higher = more signal;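 further: signal reflects streptavidin binding to arrayed compounds as a control protein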
Chain of Streptavidin (Streptomyces avidinii) (P22629 whole entry, looked up): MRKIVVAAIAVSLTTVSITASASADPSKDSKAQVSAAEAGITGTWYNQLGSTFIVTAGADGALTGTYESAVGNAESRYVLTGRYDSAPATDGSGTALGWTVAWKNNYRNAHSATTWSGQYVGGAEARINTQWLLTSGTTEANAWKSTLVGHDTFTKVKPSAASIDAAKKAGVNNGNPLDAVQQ

[7] = probe aInhba binding on compound microarray – biochemical, small-molecule microarray, 635/667 nm fluorescence, primary screen (AID 1148); settings: higher = more signal;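 further: score merges 667nm spot fluorescence with signal-to-noise for antibody binding to printed compounds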
Torsin-1A (Homo sapiens) [8] = target: Torsin-1A (Homo sapiens) (UniProt O14656); test: TOR1A wild-type binding on microarray – cell lysate, small-molecule microarray, lysate, 635/667 nm, primary screen (AID 1149); settings: COS7 hTOR1A-WT lysate, 635 nm fluorescence, higher = more signal
Chain of Torsin-1A (Homo sapiens) (O14656 whole entry, looked up): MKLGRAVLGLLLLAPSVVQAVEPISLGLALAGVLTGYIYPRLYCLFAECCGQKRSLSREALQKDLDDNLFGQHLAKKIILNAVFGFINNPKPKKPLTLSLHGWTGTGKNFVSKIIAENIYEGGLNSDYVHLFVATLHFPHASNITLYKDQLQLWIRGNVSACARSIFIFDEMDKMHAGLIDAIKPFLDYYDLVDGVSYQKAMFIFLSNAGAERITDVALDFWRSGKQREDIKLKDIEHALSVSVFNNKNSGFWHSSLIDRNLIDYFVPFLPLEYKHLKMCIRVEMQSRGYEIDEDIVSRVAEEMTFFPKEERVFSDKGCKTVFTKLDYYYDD

Torsin-1A (Homo sapiens) [9] = target: Torsin-1A (Homo sapiens) (UniProt O14656); test: torsin A mutant lysate binding on microarrays – cell lysate, small-molecule microarray, COS7 lysate, 635/667 nm fluorescence, primary screen (AID 1150); settings: COS7 hTOR1A mutant lysate, 635 nm fluorescence, higher = more signal;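 further: score pools 667 nm emission and signal to noise measuring lysate protein binding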
[10] = test system: Sonic hedgehog protein (Shh); test: Sonic hedgehog microarray binding compounds – biochemical, small-molecule microarray, 635/667 nm fluorescence, primary screen (AID 1151); settings: 635 nm fluorescence, higher = more signal;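 further: Shh protein binding to compounds spotted on small-molecule microarray slides; score combines spot fluorescence intensity with signal-to-noise across triplicate slides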
[11] = optical density shifts of acrAB sulA E. coli – strain DRC41, OD650, 48 h, E. coli filamentation inducer project, primary screen (AID 1152); settings: higher = more signal, called active from +8 up or from −8 down;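 further: E. coli MC1000 strain DRC41 lacking acrAB efflux pump and sulA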
[12] = probe aLefty1 binding on compound microarray – biochemical, small-molecule microarray, 635/667 nm fluorescence, primary screen (AID 1153); settings: higher = more signal;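 further: score merges spot fluorescence with signal-to-noise ratio from the scanned slide images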
[13] = plasmodial surface anion channel blockers, osmotic lysis – cell-based, P. falciparum Indochina, OD700, 1 h, primary screen (AID 1154); settings: P. falciparum Indochina infected RBC osmotic lysis, higher = more signal, called active from +8 up or from −8 down
[14] = plasmodial surface anion channel blockers, osmotic lysis – cell-based, P. falciparum Indochina, OD700, 2 h, primary screen (AID 1155);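 further: lysis reports solute entry through the parasite surface anion channel PSAC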; settings: P. falciparum Indochina infected erythrocytes, higher = more signal, called active from +8 up or from −8 down
[15] = changes in parasitized red cell lysis, either direction – P. falciparum Indochina, OD700, 3 h, PSAC antagonist project, primary screen (AID 1156); settings: P. falciparum-infected erythrocytes, osmotic lysis, higher = more signal, called active from +8 up or from −8 down
[16] = plasmodial surface anion channel blockers, osmotic lysis – cell-based, P. falciparum Indochina, OD700, 18 h, primary screen (AID 1157); settings: P. falciparum Indochina infected erythrocytes, osmotic lysis OD700, 18 h; higher = more signal, called active from +8 up or from −8 down
[17] = S6 kinase pathway phospho-S6 level changes – cell-based, A549, cytoblot, luminescence, serum-stimulated, primary screen (AID 1158); settings: 5 h, higher = more signal;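 further: serum-stimulated A549 lung adenocarcinoma cells; signal is phosphorylated S6 detected by cytoblot immunostaining with HRP secondary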
[18] = target: NADPH oxidase 2 (Homo sapiens) (UniProt P04839); test: compounds shifting NOX2 Amplex Red fluorescence – cell-based, HEK293-NOX2, PMA-stimulated, NOX inhibitor project, primary screen (AID 1159); settings: 45 min, higher = more signal, called active from +8 up or from −8 down; further: test concentration not given here
Chain of NADPH oxidase 2 (Homo sapiens) (P04839 whole entry, looked up): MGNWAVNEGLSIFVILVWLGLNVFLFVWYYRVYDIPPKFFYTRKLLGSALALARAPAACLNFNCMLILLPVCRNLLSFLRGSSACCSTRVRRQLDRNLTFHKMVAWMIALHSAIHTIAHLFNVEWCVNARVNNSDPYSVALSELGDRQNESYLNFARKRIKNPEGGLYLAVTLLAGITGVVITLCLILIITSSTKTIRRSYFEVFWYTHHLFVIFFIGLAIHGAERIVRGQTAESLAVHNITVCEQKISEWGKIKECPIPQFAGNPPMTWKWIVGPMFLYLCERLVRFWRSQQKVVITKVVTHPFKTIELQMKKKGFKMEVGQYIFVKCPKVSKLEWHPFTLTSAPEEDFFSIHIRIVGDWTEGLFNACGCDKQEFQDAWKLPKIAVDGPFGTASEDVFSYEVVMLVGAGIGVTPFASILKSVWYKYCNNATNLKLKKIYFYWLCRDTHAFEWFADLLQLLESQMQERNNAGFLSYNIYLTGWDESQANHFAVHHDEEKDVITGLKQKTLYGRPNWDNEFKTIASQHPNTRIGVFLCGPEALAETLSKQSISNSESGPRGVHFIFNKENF

[19] = target: NADPH oxidase 4 (Homo sapiens) (UniProt Q9NPH5); test: compounds shifting NOX4 Amplex Red fluorescence – cell-based, HEK293-NOX4, tetracycline-induced, NOX inhibitor project, primary screen (AID 1160); settings: HEK293-NOX4, Amplex Red H2O2 fluorescence, 45 min; higher = more signal, called active from +8 up or from −8 down
Chain of NADPH oxidase 4 (Homo sapiens) (Q9NPH5 whole entry, looked up): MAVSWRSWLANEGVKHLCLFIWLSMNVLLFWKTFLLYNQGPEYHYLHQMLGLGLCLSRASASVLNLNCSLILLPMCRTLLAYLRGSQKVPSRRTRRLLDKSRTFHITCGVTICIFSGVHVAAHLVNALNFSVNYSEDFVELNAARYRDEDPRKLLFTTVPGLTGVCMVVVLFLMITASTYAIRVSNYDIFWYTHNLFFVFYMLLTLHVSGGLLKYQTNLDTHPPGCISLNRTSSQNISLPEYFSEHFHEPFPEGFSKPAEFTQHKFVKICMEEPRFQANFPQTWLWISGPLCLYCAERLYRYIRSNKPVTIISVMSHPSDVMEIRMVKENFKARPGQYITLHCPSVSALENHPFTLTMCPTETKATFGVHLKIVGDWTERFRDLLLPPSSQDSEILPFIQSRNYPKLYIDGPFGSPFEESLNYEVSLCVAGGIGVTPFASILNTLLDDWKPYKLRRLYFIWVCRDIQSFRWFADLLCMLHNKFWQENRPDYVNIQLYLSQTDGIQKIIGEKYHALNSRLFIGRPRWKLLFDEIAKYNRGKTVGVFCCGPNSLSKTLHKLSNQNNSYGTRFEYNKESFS

[20] = target: NADPH oxidase 5 (Homo sapiens) (UniProt Q96PH1); test: compounds shifting NOX5 Amplex Red fluorescence – cell-based, HEK293-NOX5, NOX inhibitor project, primary screen (AID 1161); settings: HEK293-NOX5, ionomycin, 45 min, higher = more signal
Chain of NADPH oxidase 5 (Homo sapiens) (Q96PH1 whole entry, looked up): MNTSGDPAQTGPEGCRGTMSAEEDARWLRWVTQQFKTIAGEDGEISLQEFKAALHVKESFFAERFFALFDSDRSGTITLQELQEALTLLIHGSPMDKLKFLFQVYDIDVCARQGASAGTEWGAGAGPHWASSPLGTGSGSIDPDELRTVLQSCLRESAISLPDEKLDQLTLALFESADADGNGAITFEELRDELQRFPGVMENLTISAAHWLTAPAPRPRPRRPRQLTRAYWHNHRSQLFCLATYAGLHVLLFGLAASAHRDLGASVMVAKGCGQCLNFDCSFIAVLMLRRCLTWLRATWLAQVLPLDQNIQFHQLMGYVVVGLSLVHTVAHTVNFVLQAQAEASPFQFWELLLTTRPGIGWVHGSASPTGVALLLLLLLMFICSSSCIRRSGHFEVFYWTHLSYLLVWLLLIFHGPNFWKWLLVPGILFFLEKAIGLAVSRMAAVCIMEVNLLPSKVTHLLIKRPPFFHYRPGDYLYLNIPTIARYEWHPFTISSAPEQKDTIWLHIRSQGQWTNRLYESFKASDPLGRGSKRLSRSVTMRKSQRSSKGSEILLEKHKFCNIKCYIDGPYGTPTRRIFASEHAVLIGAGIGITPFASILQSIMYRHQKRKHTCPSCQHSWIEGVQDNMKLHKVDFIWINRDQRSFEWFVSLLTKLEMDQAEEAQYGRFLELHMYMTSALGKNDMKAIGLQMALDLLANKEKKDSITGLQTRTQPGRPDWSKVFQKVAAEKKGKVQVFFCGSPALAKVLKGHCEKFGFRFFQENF

Row | SMILES | composite z-score [1] | z-score [2] | z-score [3] | z-score [4] | z-score [5] | composite z-score [6] | composite z-score [7] | composite z-score (Torsin-1A (Homo sapiens) [8]) | composite z-score (Torsin-1A (Homo sapiens) [9]) | composite z-score [10] | z-score [11] | composite z-score [12] | z-score [13] | z-score [14] | z-score [15] | z-score [16] | z-score [17] | z-score [18] | z-score [19] | z-score [20]
1 | O=C1O[C@@H](c2ccccc2)[C@@H](c2ccccc2)N2[C@@H](c3ccc(O)cc3)[C@]3(C(=O)Nc4ccc(C#CC5=CCCCC5)cc43)[C@@H](C(=O)NC[C@H](O)c3ccccc3)[C@H]12 | 0.361 | -3.48 (inactive) | -1.16 (inactive) | -0.0246 (inactive) | -0.199 (inactive) | 0.212 | 0.0833 | 0.675 | 0.677 | 1.48 | 1.22 (inactive) | 0.15 | 0.622 (inactive) | 0.347 (inactive) | -0.853 (inactive) | 0.933 (inactive) | 0.0825 | 1.22 (inactive) | 0.53 (inactive) | 0.909
2 | COc1ccc(CCNC(=O)[C@@H]2c3ccccc3C(=O)N(Cc3cc(C(F)(F)F)cc(C(F)(F)F)c3)[C@H]2c2ccc(CO)cc2)cc1 | 0.822 | -1.41 (inactive) | 0.703 (inactive) | 0.441 (inactive) | 0.632 (inactive) | 0.915 | -0.016 | -0.498 | -0.181 | 0.355 | 0.0073 (inactive) | 0.108 | 4.55 (inactive) | 0.383 (inactive) | 0.767 (inactive) | 0.233 (inactive) | 0.154 | -1.75 (inactive) | 0.194 (inactive) | -0.077
3 | C[N+](C)(C)CCCC[C@@H]1NC(=O)[C@H]2C[C@@H](C(=O)NCCCCCCN)[C@@H](c3ccc(O)cc3)N2C1=O | 0.408 | -0.548 (inactive) | 1.09 (inactive) | -0.528 (inactive) | -1.1 (inactive) | 0.859 | 0.108 | 0.774 | 0.545 | -0.117 | 0.429 (inactive) | 0.284 | 0.625 (inactive) | 0.328 (inactive) | -2.08 (inactive) | 0.326 (inactive) | 0.191 | 0.00341 (inactive) | -1.73 (inactive) | 0.273
4 | C=CC[C@]1(C(=O)O)COC(c2ccc(OCCCO)cc2)=N1 | -0.0405 | 0.543 (inactive) | -0.852 (inactive) | 1.46 (inactive) | 0.123 (inactive) | -0.447 | -0.103 | -0.0985 | 0.338 | 0.0518 | -0.27 (inactive) | 0.0437 | 2.23 (inactive) | -0.0432 (inactive) | 0.472 (inactive) | 0.2 (inactive) | -0.331 | 0.388 (inactive) | -0.287 (inactive) | 1.09
5 | CCOC(=O)C1=CC[C@@H](c2ccc(OCc3ccccc3)c(OC)c2)N(S(=O)(=O)c2ccc(C)cc2)[C@H]1c1ccc(SC)cc1 | 0.683 | -1.51 (inactive) | 0.765 (inactive) | 0.967 (inactive) | 0.137 (inactive) | 1.42 | 0.113 | 1.28 | 1.4 | 0.249 | -1.21 (inactive) | 0.524 | 0.658 (inactive) | 0.9 (inactive) | 0.692 (inactive) | 0.387 (inactive) | -0.635 | 0.877 (inactive) | 0.0161 (inactive) | -0.508
6 | O=C1OCC=C[C@H]2OC34C=CCN(Cn5nnc6ccccc65)C(=O)[C@H]3N(CCCO)C(=O)[C@@H]4[C@@H]12 (stereo not given in full) | -0.439 | -2.27 (inactive) | -1.17 (inactive) | -0.887 (inactive) | -0.247 (inactive) | -0.266 | -0.224 | 0.183 | -1.85 | 0.182 | 1.54 (inactive) | 0.0861 | 0.243 (inactive) | -1.01 (inactive) | 1.24 (inactive) | -0.602 (inactive) | 0.277 | 0.847 (inactive) | -1.42 (inactive) | 0.1
7 | CCCNC(=O)[C@@H]1c2ccccc2C(=O)N(C(C)C)[C@H]1c1ccc(CO)cc1 | -0.122 | -0.0095 (inactive) | -0.521 (inactive) | -0.412 (inactive) | 0.211 (inactive) | -0.0547 | 0.0658 | -0.215 | 0.0984 | -0.121 | 0.737 (inactive) | 0.202 | 1.67 (inactive) | -0.1 (inactive) | 0.21 (inactive) | -0.21 (inactive) | -0.0878 | 0.162 (inactive) | 0.514 (inactive) | -0.0547
8 | Cc1ccc(S[C@]2(C(=O)O)CC(=O)N(Cc3ccccc3Cl)[C@@H]2c2ccc(CO)cc2I)cc1 | -0.3 | -2.09 (inactive) | -0.309 (inactive) | 1.2 (inactive) | 3 (inactive) | -0.657 | -0.649 | 0.294 | 0.396 | 0.0254 | -0.754 (inactive) | -0.814 | 8.88 (active) | 1.4 (inactive) | 0.767 (inactive) | 0.744 (inactive) | -0.0366 | 3.66 (inactive) | -2.51 (inactive) | -0.915
9 | COc1ccc([Si](C)(C)[C@@H]2[C@@H](CC(=O)N(CCO)Cc3ccccc3)O[C@]3(C(=O)N(Cc4cccc(N5C(=O)c6cccc7cccc5c67)c4)c4ccccc43)[C@H]2C)cc1 | -0.164 | -5.84 (inactive) | -1.02 (inactive) | -0.999 (inactive) | -0.823 (inactive) | -0.24 | -0.0762 | -0.0207 | 0.502 | 0.982 | 2.02 (inactive) | 0.287 | 4.59 (inactive) | 0.343 (inactive) | -0.667 (inactive) | -0.526 (inactive) | 1.92 | 1.09 (inactive) | 1.09 (inactive) | 3
